Source: PubChem BioAssay
TLR9-MyD88 inh = inhibitors of TLR9-MyD88 association in cells, primary screen, cell-based, CHO, BLA complementation, fluorescence | Toll-like receptor 9 (Homo sapiens) + Myeloid differentiation primary response protein … | CCF4 FRET ratio | inhibition, % at 4.98 µM | 0.21% of 340,000 active | AID 504734, 2011;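 active = inhibition above the mean over all tested compounds plus 3 SD, cut at about 21% in these data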;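 note: 0% = DMSO only wells and 100% = clavulanate BLA inhibitor control wells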
PRMT1 inh = PRMT1 methyltransferase inhibitors, primary screen, biochemical, fluorescence polarization; recombinant PRMT1, activity-based probe fluorescence polarization; inhibition, % at 2.79 µM; 1.3% of 370,000 active;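 active = inhibition above about 21% made by adding two undisclosed values, limit read from the data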
Target sequence (Q99873 whole entry, looked up): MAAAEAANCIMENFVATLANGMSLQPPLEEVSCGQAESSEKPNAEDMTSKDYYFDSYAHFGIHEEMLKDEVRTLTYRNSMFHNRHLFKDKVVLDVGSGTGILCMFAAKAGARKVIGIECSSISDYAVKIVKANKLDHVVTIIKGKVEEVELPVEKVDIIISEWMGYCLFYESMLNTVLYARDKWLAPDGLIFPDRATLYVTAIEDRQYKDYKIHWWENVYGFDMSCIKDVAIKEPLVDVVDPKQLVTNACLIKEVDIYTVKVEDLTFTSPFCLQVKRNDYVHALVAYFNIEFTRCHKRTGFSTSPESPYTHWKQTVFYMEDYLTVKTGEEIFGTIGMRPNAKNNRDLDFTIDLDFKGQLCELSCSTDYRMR
NOD2 RIPK2 PPI = NOD2-RIPK2 binding disruptors in cells, primary screen, fluorescence, CHO cells, BLA complementation; Receptor-interacting serine/threonine-protein kinase 2 (Homo sapiens), O43353; CCF4 ratio; inhibition, % at 4.98 µM; 0.38% of 360,000 active; AID 624267, 2012; in the data active = inhibition above about 21%;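 note: 0% = vehicle only and 100% = reference blocker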
ABHD5 PLIN5 PPI = ABHD5-PLIN5 interaction inhibitors, primary screen, cell lysate, split luciferase complementation, luminescence | 0.78% of 360,000 active | Split G. princeps luciferase complementation, 4 h | AID 602281, 2012 | inhibition, % at 4 µM;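 active = inhibition above the mean inhibition across every tested compound plus 3 SD, cut at about 22% in these data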;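 note: 0% = DMSO only wells and the 100% control is not disclosed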
TLR4 MyD88 comp = inhibitors of TLR4-MyD88 association in cells, primary screen, cell-based, HeLa CL3-4, BLA complementation, FRET ratio | HeLa CL3-4 TLR4/MyD88 BLA complementation | inhibition, % at 8.4 µM | 0.18% of 200,000 active | AID 861, 2007 | Toll-like receptor 4 (Homo sapiens) + Myeloid differentiation primary response protein …; in the data active = inhibition above about 25%;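 note: 0% = vehicle and 100% = reference inhibitor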
Exocytosis inh = LAMP-1 surface exposure blockers, TALL-104 cells – cell-based, flow cytometry, MLPCN library, primary screen | TALL-104 LAMP-1 surface exposure; cells stimulated with thapsigargin and PMA | inhibition, % at 10 µM | 0.66% of 360,000 active | AID 651702, 2012;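 active = inhibition above about 55%, limit read from the data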
An asterisk follows results filed as active. Hits are enriched below; roughly 2.6% of the tested compounds scored in any of these assays.

Screening CC1CCC(C(C)C)C(OC(=O)Cn2c(-c3ccc(Br)cc3)[n+](C)c3ccccc32)C1 (configuration not stated) returned TLR9-MyD88 inh 4, PRMT1 inh -1, NOD2 RIPK2 PPI -14, ABHD5 PLIN5 PPI 17, TLR4 MyD88 comp -4 and Exocytosis inh 29.
Screening COc1ccccc1/C=C/C=C(\C#N)C(=O)NC(C)c1ccccc1 (configuration not stated) returned TLR9-MyD88 inh -18, PRMT1 inh -4, NOD2 RIPK2 PPI 5, ABHD5 PLIN5 PPI 14 and Exocytosis inh 77*.
CC(C)(C)c1nn(-c2ccccc2)c2[nH]c(=O)c(C=O)cc12 was read as TLR9-MyD88 inh -4, PRMT1 inh -4, NOD2 RIPK2 PPI 3, ABHD5 PLIN5 PPI 5 and Exocytosis inh 62*.
Screening CC(OC(=O)c1c2c(nc3ccccc13)/C(=C\c1ccc3c(c1)OCO3)CCC2)C(=O)Nc1ccc(S(N)(=O)=O)cc1 (configuration not stated) returned TLR9-MyD88 inh 5, NOD2 RIPK2 PPI 4, ABHD5 PLIN5 PPI 15, TLR4 MyD88 comp 12 and Exocytosis inh 0.
Screening O=c1c2ccccc2nc(SCc2ccncc2)n1CC1CCCO1 (configuration not stated) returned TLR9-MyD88 inh -9, PRMT1 inh 5, NOD2 RIPK2 PPI 3, ABHD5 PLIN5 PPI 6, TLR4 MyD88 comp -11 and Exocytosis inh -2.
Screening COc1ccc(-c2ccccc2[C@H]2[C@@H]3C=CC[C@@H](C)[C@@H]3C(=O)N2Cc2ccccc2)cc1 returned TLR9-MyD88 inh -1, PRMT1 inh 4, NOD2 RIPK2 PPI -2, ABHD5 PLIN5 PPI 1 and Exocytosis inh -1.
CC(C)c1ccc(S(=O)(=O)/N=C2/C=C(Sc3ncn[nH]3)C(=O)c3ccccc32)cc1 was read as TLR9-MyD88 inh 10, NOD2 RIPK2 PPI 2, ABHD5 PLIN5 PPI 15, TLR4 MyD88 comp -10 and Exocytosis inh 98*.
`CCCCOP(=O)(OCCCC)C1(NS(=O)(=O)c2ccccc2)C=CC(=O)c2ccccc21` (configuration not stated) gave TLR9-MyD88 inh 2, PRMT1 inh 19, NOD2 RIPK2 PPI 7, ABHD5 PLIN5 PPI -6, TLR4 MyD88 comp 6 and Exocytosis inh 99*.
C[C@H]1CC[C@@]2(O[C@@H](CCO)C[C@H](O)[C@H]2O)O1 was read as TLR9-MyD88 inh -1, PRMT1 inh -2, NOD2 RIPK2 PPI -9, ABHD5 PLIN5 PPI -2 and Exocytosis inh 2.
Screening COc1ccc(OC)c(C2/C(=C(/O)c3ccccc3)C(=O)C(=O)N2Cc2ccco2)c1 (configuration not stated) returned TLR9-MyD88 inh -1, PRMT1 inh -1, NOD2 RIPK2 PPI -6, ABHD5 PLIN5 PPI 5, TLR4 MyD88 comp -10 and Exocytosis inh -1.
`C/C(=N/NS(=O)(=O)c1cccc([N+](=O)[O-])c1)c1ccncc1` gave TLR9-MyD88 inh 2, PRMT1 inh 8, NOD2 RIPK2 PPI 6, ABHD5 PLIN5 PPI -4 and Exocytosis inh -1.
`CC(C)N1C(=O)/C(=C\c2nc3ccccc3c(=O)[nH]2)c2ccccc21` gave TLR9-MyD88 inh 4, PRMT1 inh 2, NOD2 RIPK2 PPI 15, ABHD5 PLIN5 PPI 18, TLR4 MyD88 comp -13 and Exocytosis inh 98*.
Screening CCOc1cc(/C=N\Nc2ncc(F)c(N3CCOCC3)n2)ccc1Oc1nc(Cl)ncc1F returned TLR9-MyD88 inh -10, PRMT1 inh 3, NOD2 RIPK2 PPI 4, ABHD5 PLIN5 PPI 5 and Exocytosis inh 83*.
CCN(CC)c1ccc2c(C)c(Cl)c(=O)oc2c1 was read as TLR9-MyD88 inh 8, PRMT1 inh 2, NOD2 RIPK2 PPI 15, ABHD5 PLIN5 PPI -3, TLR4 MyD88 comp 16 and Exocytosis inh 9.
Screening CC1(C)CC(=O)C2=C(C1)N=C1c3ccccc3C(=O)C1C2c1ccc(Cl)cc1 (configuration not stated) returned TLR9-MyD88 inh 2, PRMT1 inh 5, NOD2 RIPK2 PPI -12, ABHD5 PLIN5 PPI 22*, TLR4 MyD88 comp 14 and Exocytosis inh 34.
For COCCCNC(=O)/C=C/c1ccc(Cl)cc1Cl the results were TLR9-MyD88 inh 2, PRMT1 inh -2, NOD2 RIPK2 PPI -11, ABHD5 PLIN5 PPI 8, TLR4 MyD88 comp -4 and Exocytosis inh -3.
For Cc1ccc(CC(=O)NNC(=O)c2ccncc2)cc1C the results were TLR9-MyD88 inh -9, PRMT1 inh 24*, NOD2 RIPK2 PPI -3, ABHD5 PLIN5 PPI 1 and Exocytosis inh 1.
Nc1c(C(=O)Nc2ccccc2)c2nc3ccccc3nc2n1-c1ccc(O)cc1 was read as TLR9-MyD88 inh -9, PRMT1 inh 5, NOD2 RIPK2 PPI -4, ABHD5 PLIN5 PPI 23* and Exocytosis inh -3.
